AHR act: activators of human aryl hydrocarbon receptor | P35869 | AHR-responsive luciferase reporter cells, luminescence | activation, % at 5 µM | hit rate 2.5% among 320,000; in the data active = activation above about 47%;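 note: 0% = vehicle wells and 100% = reference agonist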
Target sequence (P35869 whole entry, looked up): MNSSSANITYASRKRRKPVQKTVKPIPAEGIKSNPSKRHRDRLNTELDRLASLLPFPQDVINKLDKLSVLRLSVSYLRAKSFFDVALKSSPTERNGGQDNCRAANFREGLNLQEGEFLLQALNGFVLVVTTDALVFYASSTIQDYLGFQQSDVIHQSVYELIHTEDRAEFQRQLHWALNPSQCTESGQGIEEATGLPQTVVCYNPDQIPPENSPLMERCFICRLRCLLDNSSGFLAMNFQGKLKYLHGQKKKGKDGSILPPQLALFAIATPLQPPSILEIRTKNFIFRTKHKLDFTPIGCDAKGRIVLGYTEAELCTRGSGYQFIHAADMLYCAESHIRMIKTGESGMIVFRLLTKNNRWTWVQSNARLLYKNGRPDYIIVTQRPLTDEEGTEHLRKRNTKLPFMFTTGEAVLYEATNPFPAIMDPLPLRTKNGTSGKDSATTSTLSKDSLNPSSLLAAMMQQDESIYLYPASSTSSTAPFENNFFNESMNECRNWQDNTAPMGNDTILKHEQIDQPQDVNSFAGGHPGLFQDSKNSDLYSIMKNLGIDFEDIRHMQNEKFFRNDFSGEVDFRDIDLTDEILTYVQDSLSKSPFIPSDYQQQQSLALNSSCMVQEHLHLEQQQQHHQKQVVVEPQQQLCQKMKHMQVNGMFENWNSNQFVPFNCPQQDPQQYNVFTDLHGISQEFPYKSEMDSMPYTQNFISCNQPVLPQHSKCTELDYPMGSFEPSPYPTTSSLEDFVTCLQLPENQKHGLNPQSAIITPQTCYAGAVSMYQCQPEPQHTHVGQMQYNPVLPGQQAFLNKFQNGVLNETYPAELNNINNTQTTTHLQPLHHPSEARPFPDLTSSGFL
HSF1 activator: increases HSF-1 driven luciferase reporter signal | NIH3T3-HGL HSF-1 luciferase reporter, MG132, 8 h; 100% = twice DMSO control signal | activation, % at 9 µM | hit rate 1.7% among 300,000;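 active = mean replicate activation of at least 50% with a set share of replicates each reaching 50%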;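 note: 0% = median of the neutral control wells and 100% = twice that signal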
FXN GAA850 act: frataxin GAA850 promoter activation; hit rate 0.56% among 360,000; HEK293 lucGAA850 FXN promoter luciferase reporter, 24 h; percent of 10 µM SAHA response; activation, % at 6 µM;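 active = activation above the average of all compounds screened plus 3 SD, cutoff fixed separately per campaign, cut at about 7.5% in these data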;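 note: 0% = DMSO wells and 100% = 10 µM SAHA wells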
HSF1 inhib: HSF1 inhibition; NIH3T3-HGL HSE-luciferase, MG132-induced, luminescence 8 h; stronger effect = lower value; activity change, negative = inhibition, % at 7.5 µM (by protocol); hit rate 0.77% among 300,000; AID 2098;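 active = more than half of replicate wells show activity change below -50%, luminescence cut by over half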;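 note: luciferase reports HSF-1 transcriptional activity via heat shock element; 0% = median of DMSO wells and -100% = zero luminescence signal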
GAA30 FXN cntr: GAA30 FXN promoter activation counter-screen. shares compounds with FXN GAA850 act. HEK293 lucGAA30 FXN promoter luciferase, 24 h; DMSO = 0%, 5 µM ipriflavone = 100%. activation, % at 6 µM. hit rate 66% among 1,900. AID 588350;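 active = mean activation above the mean of solvent-only control wells plus 3 SD, cut at about 22% in these data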;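 note: counterscreen of GAA850 promoter hits where activity marks nonselective or luminescence artifacts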
GAA850 confirm: GAA850 FXN promoter activation confirmation | shares compounds with FXN GAA850 act | HEK293 lucGAA850 FXN promoter luciferase reporter, 24 h; 100% = activation by SAHA | activation, % at 6 µM | hit rate 86% among 1,900 | AID 588351;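 active = mean activation above a set limit taken from the primary screen, cut at about 8% in these data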;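 note: 0% = DMSO wells and 100% = 10 µM SAHA wells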
Starred values were filed as active, the others as inactive; . = no result shown. Rows were chosen to be rich in hits. Some 4.6% of all compounds tested hit in one or more screens of this group.

SMILES | AHR act | HSF1 activator | FXN GAA850 act | HSF1 inhib | GAA30 FXN cntr | GAA850 confirm
CN1/C(=C\C(=O)COC(=O)Cn2nnc(-c3ccccc3)n2)C(C)(C)c2ccccc21 | 3 | -19 | 0 | -4 | . | .
O=C(NC(=S)Nc1ccc(N2CCCC2)cc1)c1ccccc1[N+](=O)[O-] | 19 | -14 | 8.8* | 8 | 53* | 13*
O=C(c1cc(Br)c[nH]1)N1CCCCC1 | 1 | -1 | 0 | 1 | . | .
CN1CCN(S(=O)(=O)c2ccc(Cl)cc2)CC1 | 7 | 0 | 1 | 0 | . | .
Cc1cc(-c2nnco2)c(C)n1-c1ccc(F)cc1 | 0 | -4 | 7.7* | 2 | 53* | 22*
NC(=S)Nc1nccc(-c2cccs2)n1 | 26 | 34 | 8.3* | 8 | 94* | 37*
COc1ccccc1Nc1nc(-c2sc(NC(=O)c3ccccc3)nc2C)cs1 | 28 | 12 | 1 | 9 | . | .
CCN(CC)S(=O)(=O)c1ccc(N2CCCC2)c(NC(=O)Cc2cc(OC)c(OC)c(OC)c2)c1 | -1 | -6 | 8.4* | 1 | 32* | 8.4*
Nc1ncnc2c1ncn2C1OC(C(=O)NC2CC2)C(O)C1O (stereo unspecified) | -2 | . | 9.7* | . | 26* | 15*
N/C(=N\OC(=O)c1cc(Cl)ccc1Cl)c1cccnc1 | 34 | 32 | 4 | 14 | . | .
Fc1ccc(N2CCN(Cc3c[nH]c4ccccc34)CC2)cc1 | 8 | 9 | . | 0 | . | .
Cc1ccc(CNC(=O)C(CC(C)C)OC(=O)c2ccco2)cc1 (stereo unspecified) | 2 | 18 | -1 | 4 | . | .
O=C1[C@H]2[C@@H](c3ccc(Cl)cc3)N3C(=O)N(c4cccc(Cl)c4)C(=O)[C@@]3(Cc3ccc(Cl)cc3)[C@H]2C(=O)N1C1CCCCC1 | 3 | 37 | 9.6* | 12 | 23* | 10*
CCOC(=O)NC(=O)/C(C#N)=C\Nc1ccc(Cl)cc1Cl | 6 | 3 | 8.3* | 13 | 22 | 5
Cc1ccccc1C(=O)NC(=S)Nc1sc2c(c1C#N)CCCC2 | 0 | 39 | 3 | 23 | . | .
C=C1CCN([C@@H](Cc2ccccc2)C(=O)Nc2ccc(OC)cc2)S(=O)(=O)c2ccccc21 | 3 | 30 | 12* | 16 | 29* | 13*
COc1ccccc1NS(=O)(=O)c1cc(NC(=O)/C=C/c2cccs2)ccc1N1CCOCC1 | 31 | 20 | 9.9* | 16 | -9 | 6
COc1ccc(-c2csc(-c3cccnc3)n2)cc1C | 8 | -1 | 9.5* | -8 | 88* | 32*
CC1CCCc2sc3nc(N4CCN(CCO)CC4)n4ncnc4c3c21 (stereo unspecified) | 31 | -1 | 8.1* | -3 | 33* | 21*
COc1ccc(C2=Nn3c(nnc3-c3ccco3)SC2)cc1OC | 29 | 9 | 10* | -1 | 37* | 20*
Cc1oc(CSCC2CCCO2)cc1C(=O)O (stereo unspecified) | -3 | -16 | 0 | 1 | . | .
CCSc1nc2c(c(=O)[nH]c(=O)n2C)n1Cc1ccc(Cl)cc1 | 3 | . | 7.6* | . | 23* | 18*
Cc1ccc(C)c(N2CCN(C(=O)CCc3nc(-c4ccccc4C(F)(F)F)no3)CC2)c1 | . | . | 4 | . | . | .
COCC(=O)NCCc1nc2ccccc2[nH]1 | 1 | -18 | 16* | -2 | 22* | 7.9*
CC[C@@]12C(=O)N(c3cccc(Cl)c3)C(=O)N1[C@H](c1ccc(Br)cc1)[C@@H]1C(=O)N(C(C)(C)C)C(=O)[C@@H]12 | 2 | 3 | 14* | 10 | 35* | 17*
SMILES | AHR act | HSF1 activator | FXN GAA850 act | HSF1 inhib | GAA30 FXN cntr | GAA850 confirm
Cc1cc(C(=O)CSc2n[nH]c(N)n2)c(C)n1-c1ccccc1 | 17 | 37 | 8.9* | 16 | 101* | 28*
COc1ccc(OC)c(/C=C/C(=O)N2C(=O)c3cccc(N)c3C2=O)c1 | 8 | 86* | 9.2* | 83 | -2 | 8.9*
O=C1CCC(C(=O)Nc2ccc(Cl)cc2)N1 (stereo unspecified) | 0 | 9 | 1 | 2 | . | .
COc1ccc(N=Cc2nc(-c3ccccc3)oc2OC(C)=O)cc1 | 0 | -11 | 1 | -10 | . | .
O=C(Cc1cccs1)N/N=C\c1ccc([N+](=O)[O-])s1 | 3 | 10 | -1 | 5 | . | .
CC(=O)Nc1cccc(NC(=O)c2cc3ccccc3o2)c1 | 8 | 40 | 2 | 28 | . | .
O=C(Nc1nnc(C2CCCCC2)s1)c1cccs1 | 77* | 13 | 7.8* | 11 | 95* | 27*
COCCN1CCN(c2c(C)c(C)nc3cc(-c4cccc(OC)c4)nn23)CC1 | 1 | 26 | 10* | 6 | 72* | 20*
Cc1ccc(NC(=O)c2oc3ccccc3c2NC(=O)C2CCCO2)cc1C (stereo unspecified) | 74* | 23 | 8.0* | 15 | 106* | 38*
O=C1c2[nH]nc(-c3ccccc3O)c2C(c2cccc(Cl)c2)N1Cc1ccco1 (stereo unspecified) | 6 | 31 | 0 | 22 | . | .
COc1ccc(CCNC(=O)CSc2ccc3ccccc3c2)cc1OC | 6 | 1 | -1 | -3 | . | .
CCc1nc2ccc(C(=O)N3CCN(C(=O)c4ccco4)CC3)cn2c1N(C)Cc1nccs1 | . | . | -1 | . | . | .
CC(C)(C)c1csc(N/N=C/c2cccnc2)n1 | 28 | 1 | 7.9* | 0 | 91* | 37*
O=C(NCc1ccc2c(c1)OCO2)c1nc(S(=O)(=O)Cc2ccccc2)ncc1Cl | 2 | -89 | 7.9* | -89* | 38* | 70*
CCc1nc2c(OCc3ccc(C(F)(F)F)cc3)cccn2c1N(C)C(=O)c1ccc(OC)cc1 | . | . | 3 | . | . | .
Nc1cc([N+](=O)[O-])cc2oc(-c3ccccc3)cc12 | 39 | 1 | 8.2* | -5 | 94* | 33*
COc1cccc(C(=O)N/N=C/c2cn[nH]c2-c2ccc(OC)cc2OC)c1 | 32 | 5 | 1 | 0 | . | .
Nc1c(C(=O)Nc2ccc(Cl)c(Cl)c2)sc2nc(-c3cccnc3)ccc12 | 25 | 2 | . | 5 | . | .
O=C1[C@H]2[C@@H](C(=O)N1c1cccc3ccccc13)C1(C(=O)c3ccccc3C1=O)N1CCC[C@@H]21 | 5 | 13 | 9.4* | 1 | 37* | 16*
O=C(CSc1nc2ccccc2c(=O)[nH]1)Nc1ccc([N+](=O)[O-])cc1 | -2 | . | -2 | . | . | .
COc1cc(O)cc2occ(-c3ccc(O)cc3)c(=O)c12 | 0 | 19 | 0 | 2 | . | .
C=C1CCN([C@H](C(=O)Nc2ccc(OC)cc2)C(C)C)S(=O)(=O)c2ccccc21 | 0 | -8 | 9.5* | 3 | 15 | 12*
CN1CCN(S(=O)(=O)c2ccc(-c3ccc(Cl)cc3)cc2)CC1 | 5 | 10 | 13* | 6 | 46* | 13*
CCN1CCCC1CNC(=O)c1ccc2c(c1)NC(=O)/C(=C\c1ccc(OC)c(OC)c1)S2 (stereo unspecified) | 2 | -9 | 7.7* | -6 | 16 | 7
C/C=C/C(=O)OCC(=O)Nc1ccccc1Br | -1 | 20 | -1 | 9 | . | .
COc1ccc(-c2cc(C#N)nc(NN)n2)cc1 | 46 | 20 | -1 | 12 | . | .

Source: PubChem BioAssay (several laboratories)
